According to ChEMBL document CHEMBL3988442, “University of Dundee, Small-Polar-MMV Screening Library” (2021):
For part of these data: Potency and affinity values are given separately.

What was measured:
Parameters in all cases: scale not given: direction of the effect not stated beside the values
[1] = target: Protein translocase subunit SecA (Escherichia coli (strain K12)) (UniProt P10408); assay: Assay to Identify E. coli SecA ATPase Inhibitors; type: functional; settings: 30 µM
[2] = target: T1, Ubiquitin-activating enzyme e1, putative (Leishmania donovani (strain BPK282A1)) (UniProt E9BSI1); assay: Leishmania donovani Ubiquitin Activating Enzyme (LdE1); type: functional; settings: 30 µM
T1 sequence (whole entry): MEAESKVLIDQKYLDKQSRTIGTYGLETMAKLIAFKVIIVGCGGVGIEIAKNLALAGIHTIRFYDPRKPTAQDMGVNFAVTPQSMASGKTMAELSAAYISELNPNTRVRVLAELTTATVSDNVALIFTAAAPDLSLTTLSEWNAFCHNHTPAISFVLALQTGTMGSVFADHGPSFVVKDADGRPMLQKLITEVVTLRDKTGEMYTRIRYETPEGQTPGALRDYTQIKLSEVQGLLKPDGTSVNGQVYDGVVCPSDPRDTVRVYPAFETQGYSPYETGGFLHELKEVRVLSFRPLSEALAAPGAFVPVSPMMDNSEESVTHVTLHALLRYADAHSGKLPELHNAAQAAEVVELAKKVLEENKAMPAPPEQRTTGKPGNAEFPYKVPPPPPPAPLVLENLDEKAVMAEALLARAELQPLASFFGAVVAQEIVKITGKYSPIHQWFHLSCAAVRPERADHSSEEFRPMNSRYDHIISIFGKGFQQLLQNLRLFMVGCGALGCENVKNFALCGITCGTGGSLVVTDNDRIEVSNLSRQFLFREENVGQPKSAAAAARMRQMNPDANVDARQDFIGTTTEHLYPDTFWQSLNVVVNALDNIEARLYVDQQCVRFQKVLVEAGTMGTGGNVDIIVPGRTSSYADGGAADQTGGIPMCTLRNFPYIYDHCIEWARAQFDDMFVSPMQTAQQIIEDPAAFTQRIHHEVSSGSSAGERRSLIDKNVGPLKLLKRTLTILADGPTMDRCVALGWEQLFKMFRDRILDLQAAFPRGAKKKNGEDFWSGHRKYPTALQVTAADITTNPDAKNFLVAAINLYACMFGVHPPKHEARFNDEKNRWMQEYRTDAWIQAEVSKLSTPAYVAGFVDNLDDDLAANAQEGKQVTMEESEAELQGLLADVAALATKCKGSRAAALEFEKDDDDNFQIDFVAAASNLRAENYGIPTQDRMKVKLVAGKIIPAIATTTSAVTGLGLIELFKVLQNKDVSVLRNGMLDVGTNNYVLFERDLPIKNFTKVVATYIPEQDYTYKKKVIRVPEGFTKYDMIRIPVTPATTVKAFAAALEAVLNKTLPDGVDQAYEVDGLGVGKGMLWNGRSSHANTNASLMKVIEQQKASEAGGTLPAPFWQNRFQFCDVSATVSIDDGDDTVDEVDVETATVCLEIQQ

[3] = target: Sialic acid-binding Ig-like lectin 9 (Homo sapiens) (UniProt Q9Y336); assay: Hs-Siglec9 ALPHAscreen SOP 20170721; settings: 10 µM
Chain of Sialic acid-binding Ig-like lectin 9 (Homo sapiens) (Q9Y336 whole entry): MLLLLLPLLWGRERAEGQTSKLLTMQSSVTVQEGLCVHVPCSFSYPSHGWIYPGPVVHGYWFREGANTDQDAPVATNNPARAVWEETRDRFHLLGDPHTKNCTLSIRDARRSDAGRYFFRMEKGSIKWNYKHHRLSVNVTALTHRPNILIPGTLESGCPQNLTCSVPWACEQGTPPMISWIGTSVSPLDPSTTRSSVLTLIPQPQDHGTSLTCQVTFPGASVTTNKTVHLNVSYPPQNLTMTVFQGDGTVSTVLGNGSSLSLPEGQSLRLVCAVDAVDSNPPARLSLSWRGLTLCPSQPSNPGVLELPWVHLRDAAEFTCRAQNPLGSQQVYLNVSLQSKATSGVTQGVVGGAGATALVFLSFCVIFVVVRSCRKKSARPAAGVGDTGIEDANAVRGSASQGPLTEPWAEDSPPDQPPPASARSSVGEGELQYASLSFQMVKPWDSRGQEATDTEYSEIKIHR

[4] = system: Trypanosoma cruzi; assay: Trypanosoma cruzi phosphomannomutase and mannose-1-phosphate guanylyltransferase assay; type: functional; settings: 10 µM
[5] = target: T2, Arginase-2, mitochondrial (Homo sapiens) (UniProt P78540); assay: in vitro enzyme assay to detect the production of urea directly proportional to the activity of Arginase II; type: functional; settings: 33.3 µM; note: in the data most compounds retested in dose-response had high values
T2 sequence (whole entry): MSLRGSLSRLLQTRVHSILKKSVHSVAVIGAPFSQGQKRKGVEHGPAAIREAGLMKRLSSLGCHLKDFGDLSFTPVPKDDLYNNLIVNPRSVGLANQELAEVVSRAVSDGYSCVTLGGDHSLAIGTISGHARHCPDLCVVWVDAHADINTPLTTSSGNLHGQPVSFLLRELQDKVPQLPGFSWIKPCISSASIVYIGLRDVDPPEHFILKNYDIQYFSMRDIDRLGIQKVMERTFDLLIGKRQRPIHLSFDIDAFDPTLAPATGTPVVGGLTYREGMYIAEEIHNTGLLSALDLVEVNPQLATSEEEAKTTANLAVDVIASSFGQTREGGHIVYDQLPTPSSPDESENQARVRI

[6] = target: T3, Proteasome subunit beta (Trypanosoma cruzi) (UniProt O96673); assay: Trypanosoma cruzi proteasome chymotrypsin-like activity (TcProtChymo) assay.; note: in the data most compounds retested in dose-response had high values; type: functional; settings: 9.37 µM
T3 sequence (whole entry): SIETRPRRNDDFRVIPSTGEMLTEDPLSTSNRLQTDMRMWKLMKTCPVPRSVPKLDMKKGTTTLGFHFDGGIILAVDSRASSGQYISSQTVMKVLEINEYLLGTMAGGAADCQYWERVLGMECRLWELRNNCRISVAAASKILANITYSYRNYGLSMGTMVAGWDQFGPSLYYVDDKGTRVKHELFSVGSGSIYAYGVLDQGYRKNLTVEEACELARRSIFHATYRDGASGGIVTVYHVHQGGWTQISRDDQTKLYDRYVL

[7] = organism: Homo sapiens; assay: To identify inhibition of the IFN signalling (Jak-Stat) pathway via expression of an eGFP reporter gene under the control of an IFN-stimulated response element (ISRE) containing MxA promoter.; type: functional; settings: 30 µM
[8] = target: T4, Tyrosyl-tRNA synthetase, putative (Trypanosoma cruzi (strain CL Brener)) (UniProt Q4DSP6); assay: Trypanosoma cruzi tyrosyl tRNA synthetase (TcYRS) _High Tyrosine SOP; type: functional; settings: 30 µM; note: in the data most compounds retested in dose-response had high values
T4 sequence (whole entry): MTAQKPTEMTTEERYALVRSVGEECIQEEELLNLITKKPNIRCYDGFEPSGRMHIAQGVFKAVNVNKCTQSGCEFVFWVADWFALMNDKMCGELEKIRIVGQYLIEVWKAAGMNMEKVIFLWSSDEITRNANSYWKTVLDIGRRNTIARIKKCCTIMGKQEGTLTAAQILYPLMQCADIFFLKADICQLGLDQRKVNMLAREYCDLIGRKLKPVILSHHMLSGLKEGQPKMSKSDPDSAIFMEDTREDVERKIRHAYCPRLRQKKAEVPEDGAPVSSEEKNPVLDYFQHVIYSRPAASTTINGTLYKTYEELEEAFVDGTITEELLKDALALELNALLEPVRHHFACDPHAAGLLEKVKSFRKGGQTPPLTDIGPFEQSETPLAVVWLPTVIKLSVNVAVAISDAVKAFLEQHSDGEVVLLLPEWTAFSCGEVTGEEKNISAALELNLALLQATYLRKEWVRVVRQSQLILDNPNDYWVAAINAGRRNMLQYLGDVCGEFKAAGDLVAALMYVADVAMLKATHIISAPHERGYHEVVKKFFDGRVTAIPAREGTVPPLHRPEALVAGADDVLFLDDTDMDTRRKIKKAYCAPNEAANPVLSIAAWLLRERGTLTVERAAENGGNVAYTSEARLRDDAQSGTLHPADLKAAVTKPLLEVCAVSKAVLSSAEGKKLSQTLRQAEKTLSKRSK

[9] = target: T4, Tyrosyl-tRNA synthetase, putative (Trypanosoma cruzi (strain CL Brener)); assay: Trypanosoma cruzi tyrosyl tRNA synthetase (TcYRS) SOP; type: functional; settings: 30 µM
[10] = target: Chromo domain-containing protein 1 (Saccharomyces cerevisiae (strain ATCC 204508 / S288c) (Baker's yeast)) (UniProt P32657); assay: ScCHD-1 Enzyme Inhibition Assay; type: functional; settings: 30 µM; note: in the data most compounds retested in dose-response had high values
Chain of Chromo domain-containing protein 1 (Saccharomyces cerevisiae (strain ATCC 204508 / S288c) (Baker's yeast)) (P32657 whole entry, the tested form may be a part): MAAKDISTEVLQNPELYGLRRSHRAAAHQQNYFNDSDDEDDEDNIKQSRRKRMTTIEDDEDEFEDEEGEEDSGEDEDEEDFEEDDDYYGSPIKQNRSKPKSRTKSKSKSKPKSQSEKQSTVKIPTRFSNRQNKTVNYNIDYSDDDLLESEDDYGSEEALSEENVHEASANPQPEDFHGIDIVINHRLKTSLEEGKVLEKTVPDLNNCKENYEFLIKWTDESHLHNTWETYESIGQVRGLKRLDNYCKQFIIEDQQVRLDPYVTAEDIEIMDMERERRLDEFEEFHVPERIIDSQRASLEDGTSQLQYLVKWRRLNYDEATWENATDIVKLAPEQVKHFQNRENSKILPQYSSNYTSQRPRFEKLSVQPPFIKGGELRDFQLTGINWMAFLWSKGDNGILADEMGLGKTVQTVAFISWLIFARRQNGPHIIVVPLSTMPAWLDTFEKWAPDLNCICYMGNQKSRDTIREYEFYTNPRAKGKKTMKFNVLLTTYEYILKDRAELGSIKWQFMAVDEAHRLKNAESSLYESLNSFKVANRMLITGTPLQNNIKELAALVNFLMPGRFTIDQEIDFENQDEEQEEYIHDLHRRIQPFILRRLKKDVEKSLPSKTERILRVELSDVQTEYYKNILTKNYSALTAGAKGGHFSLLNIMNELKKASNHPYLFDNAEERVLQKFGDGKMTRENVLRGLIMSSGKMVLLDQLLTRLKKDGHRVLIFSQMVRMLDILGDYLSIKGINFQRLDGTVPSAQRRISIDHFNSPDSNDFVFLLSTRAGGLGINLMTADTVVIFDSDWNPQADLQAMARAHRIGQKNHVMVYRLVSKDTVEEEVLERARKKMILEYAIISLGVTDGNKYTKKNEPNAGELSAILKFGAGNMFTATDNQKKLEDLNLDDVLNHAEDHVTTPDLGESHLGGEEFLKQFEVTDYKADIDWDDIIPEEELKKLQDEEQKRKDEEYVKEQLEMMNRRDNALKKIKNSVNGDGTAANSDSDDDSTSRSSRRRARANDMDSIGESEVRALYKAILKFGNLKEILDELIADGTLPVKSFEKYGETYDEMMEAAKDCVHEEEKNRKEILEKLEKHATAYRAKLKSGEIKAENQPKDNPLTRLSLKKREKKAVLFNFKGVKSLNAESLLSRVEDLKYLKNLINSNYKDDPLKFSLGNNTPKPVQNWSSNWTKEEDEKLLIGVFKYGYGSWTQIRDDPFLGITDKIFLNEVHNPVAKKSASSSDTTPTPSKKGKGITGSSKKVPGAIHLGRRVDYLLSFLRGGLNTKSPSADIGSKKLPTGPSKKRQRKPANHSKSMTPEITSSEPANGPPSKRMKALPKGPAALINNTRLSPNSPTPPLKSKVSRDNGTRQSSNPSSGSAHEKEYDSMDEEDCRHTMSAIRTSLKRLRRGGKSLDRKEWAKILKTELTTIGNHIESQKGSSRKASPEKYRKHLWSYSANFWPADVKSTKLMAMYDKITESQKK

Chain of Protein translocase subunit SecA (Escherichia coli (strain K12)) (P10408 whole entry): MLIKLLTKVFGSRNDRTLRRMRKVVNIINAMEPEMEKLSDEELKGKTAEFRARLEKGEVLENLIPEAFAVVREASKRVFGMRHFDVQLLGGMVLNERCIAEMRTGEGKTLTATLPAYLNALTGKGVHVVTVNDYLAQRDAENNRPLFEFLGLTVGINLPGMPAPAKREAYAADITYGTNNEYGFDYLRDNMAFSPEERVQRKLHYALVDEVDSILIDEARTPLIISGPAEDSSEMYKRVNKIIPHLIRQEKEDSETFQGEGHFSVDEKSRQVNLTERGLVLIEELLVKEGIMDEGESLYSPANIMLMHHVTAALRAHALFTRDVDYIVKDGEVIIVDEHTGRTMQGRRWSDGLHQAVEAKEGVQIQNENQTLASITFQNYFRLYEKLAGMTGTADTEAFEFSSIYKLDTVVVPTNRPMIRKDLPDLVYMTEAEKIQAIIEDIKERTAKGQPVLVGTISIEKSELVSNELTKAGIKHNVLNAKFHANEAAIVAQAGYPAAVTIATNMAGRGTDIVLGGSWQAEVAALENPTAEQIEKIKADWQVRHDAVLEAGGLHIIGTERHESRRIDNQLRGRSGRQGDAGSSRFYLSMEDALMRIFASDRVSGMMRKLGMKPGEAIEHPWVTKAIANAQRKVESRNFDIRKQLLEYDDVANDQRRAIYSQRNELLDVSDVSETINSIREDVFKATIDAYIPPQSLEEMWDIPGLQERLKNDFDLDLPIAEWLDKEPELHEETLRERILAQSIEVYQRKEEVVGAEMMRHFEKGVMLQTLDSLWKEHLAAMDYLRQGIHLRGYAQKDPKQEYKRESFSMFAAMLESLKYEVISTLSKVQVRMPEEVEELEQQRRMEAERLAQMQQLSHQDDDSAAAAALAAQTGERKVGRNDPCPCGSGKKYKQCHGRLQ

SMILES | Percent Effect [1] | Percent Effect [2] | Percent Effect [3] | Percent Effect [4] | Percent Effect [5] | Percent Effect [6] | Percent Effect [7] | Percent Effect [8] | Percent Effect [9] | Percent Effect [10]
CN(C)CC(=O)N1CCC2(CC1)COC(COc1ccccn1)C2 (stereo not given) | -4.97% | 6.49% | -5.49% | 2.82% | -4.86% | 12.3% | -11.4% | 5.79% | 12.8% | -0.892%
CCN1CCC2(C=C(C(=O)NC3CC3)c3ccccc32)CC1 | 2.3% | 6.49% | -1% | 1.13% | 0% | -2.49% | -10.8% | -0.966% | 2.5% | -3.59%
O=C(O)c1cc(S(=O)(=O)N2CCOc3ccccc32)ccc1F | -6.51% | 10.3% | -10.2% | 5.54% | -0.82% | 10.8% | -4.8% | -0.478% | 18.1% | -3.79%
Cn1ccnc1CN1CCOCC(Cc2ccccn2)C1 (stereo not given) | -3.37% | 6.67% | 0.649% | -4.14% | 5.75% | 11.3% | 8.81% | 1.06% | 10% | -19.9%
CC(C)CN1CCC2(CCN(Cc3ccoc3)CC2)C1=O | -1.85% | 27.3% | 3.42% | 3.94% | -4.57% | 19.7% | -0.618% | 10.6% | 12.5% | -9.31%
Cc1ncnc(NCc2cc3n(n2)CCCN(S(C)(=O)=O)C3)c1C | -4.52% | 8.11% | 3.12% | -1.07% | -1.75% | 7.71% | -0.0892% | 5.85% | 14.6% | -4.37%
CCC1CN(C(=O)c2ccccc2N2CCCC2)CCN1C(C)C (stereo not given) | -7.26% | 5.41% | -0.153% | -4.75% | -5.94% | 5.31% | -3.97% | 3.72% | -7.32% | -5.34%
CCc1nc(C)c(C(=O)NCCN2CCC(C)CC2)s1 | -2.31% | -2.6% | 7.15% | -4.1% | -2.25% | -6.84% | 9.62% | 0.98% | 11.8% | -2.04%
COC(=O)c1cccn1C1CCN(CC(=O)NC2CCCCC2)CC1 | -0.883% | 15.6% | 8.78% | -1.31% | 3.07% | 13.5% | 2.4% | 9.8% | 21.2% | -5.06%
O=C(CC1CC1)N1C[C@@H]2CCN(c3cnccn3)C[C@@H]2C1 | -1.69% | 14.3% | 4.05% | 1.69% | 0.913% | 5.06% | 16.8% | 5.8% | 15% | -3.72%
CC(C)c1cc(NC(=O)CN2CCC(N3CCCCC3)CC2)on1 | -2.28% | 20.8% | 11.8% | 6.53% | -1.43% | 9.3% | -6.15% | 11.8% | 32.9% | -5.62%
CCc1ccsc1C(=O)N1CCN(C(=O)CC(F)(F)F)CC1 | 2.23% | 18.2% | 11.7% | 1.68% | 1.02% | 10.5% | -19.1% | 6.86% | 23.5% | -4.02%
CCc1nccn1-c1cncc(C2CCCN2Cc2cccnc2)n1 (stereo not given) | -0.52% | 9.33% | 4.5% | 1.38% | 0.443% | 13.3% | -9.84% | 6.35% | 20% | -22.2%
Cc1ccc(-c2nc(CNCC3CN(C)CCO3)cs2)o1 (stereo not given) | 0.253% | 28.6% | -5.08% | 6.53% | -12.9% | 25.4% | 20% | 6.86% | 21.2% | -12.3%
O=C1CCC2(CCN(Cc3ccc(F)cc3)CC2)N1Cc1ccccc1 | -4.42% | 3.9% | -4.8% | -2.63% | -0.913% | 9.7% | 1.33% | 5.8% | 7.5% | -4.62%
CS(=O)(=O)NCC1CCCN(C(=O)COCC(F)(F)F)C1 (stereo not given) | -0.972% | 15.4% | 0.69% | 0.845% | 2.87% | 6.57% | 9.12% | 2.39% | 22.9% | -7.07%
CN(Cc1ccccc1)C(=O)c1nc(S(C)(=O)=O)n2ccccc12 | -7.02% | -92.3% | -5.33% | 9.67% | -1.23% | 1.96% | 5.84% | 1.44% | 13.2% | -7.37%
CCc1[nH]ncc1C(=O)N1CCCC(n2nc(C)nc2C)C1 (stereo not given) | -6.31% | 2.56% | -8.9% | 11.9% | -1.23% | 2.82% | 7.13% | 0.478% | 8.43% | -10.4%
Cc1cc(NC(=O)N(CC2CCOC2)C2CC2)no1 (stereo not given) | -2.1% | 13.3% | 6.54% | 1.21% | 2.22% | 6.7% | 21.8% | 5.79% | 12.8% | -7.01%
Cc1ccc(-c2nc(CN3CCCC(Cn4cncn4)C3)no2)cc1 (stereo not given) | -6.21% | -2.6% | 0.0125% | -0.373% | -3.48% | 0.351% | 25.7% | 1.96% | 0% | 9.47%
OC(COCc1ccccc1F)CN1CCc2c(ncn2C2CC2)C1 (stereo not given) | -3.46% | -5.33% | 7.5% | -4.02% | 2.66% | 8.06% | 10.4% | 2.63% | 0% | -6.26%
COCC1CN(Cc2ccc(OC)cc2)Cc2nn(C)cc21 (stereo not given) | 0.916% | 22.1% | -1.55% | -9.45% | 12.2% | 18.4% | 20.9% | 6.84% | 2.56% | -2.71%
CC(C)c1nc(C2CCCN2CC(=O)Nc2nncs2)no1 (stereo not given) | -6.03% | 16% | 8.36% | 0.402% | -1.33% | 5.17% | 7.39% | 5.79% | 15.4% | 23.5%
CC(CC#N)NC(=O)c1cc(Br)c2c(c1)OCCO2 (stereo not given) | -2.19% | -5.33% | -0.459% | -4.22% | 3.1% | -1.61% | 7.62% | 0.526% | 2.56% | -4.98%
Cn1ncc2c1NC(=O)CC2c1ccc(O)cc1 (stereo not given) | -7.41% | 0% | -2.98% | -8.63% | -6.64% | 11.3% | 30.7% | 0.532% | 4.88% | -4.05%
Cc1noc(Cl)c1CCC(=O)N1CCc2sccc2C1 | -5.38% | 18.7% | 4.18% | 0.201% | -2.22% | 22.8% | 25.1% | 5.79% | 17.9% | -10.9%
Cn1ncc(NCc2cc(F)cc(F)c2)c(Cl)c1=O | -3.8% | 13.3% | -5.81% | -3.01% | -10.6% | 7.55% | 37.7% | 4.74% | 10.3% | -11.4%
